# Data: the supplement of paper PMC6555819
# What was measured:
# Assay in all cases: PBM binding z-score (relative to random genomic background probes); higher = stronger binding; sequences stand for … in GC…GCGATTGACAGCGTAGAATGAAGG
# [1] = system: PPARg:RXRa DBDmut IVT, anti-RXR (DBD mutation: RXRa K156A/R161A, NR concentration 270 nM, RXRa partner concentration 90 nM)
# Outline: (§1)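 For binding z-scores, the reference was random background probes on custom Agilent 4×180K protein-binding microarrays. These arrays were incubated 1 h with ligand-free nuclear receptor dimers in PBS pH 7.4, 2% milk, 0.02% Triton X-100, 1 mM DTT, 0.2 mg/mL BSA and 0.4 mg/ml salmon testes DNA. Fluorescence was scanned after antibody detection of each partner (one per run) and regression-normalized.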
# [2] = system: PPARg:RXRa IVT, anti-PPARg (NR concentration 270 nM, RXRa partner concentration 90 nM)
# Outline: as §1
# [3] = system: PPARg DBDmut:RXRa IVT, anti-PPARg (DBD mutation: PPARg1 K132A/R137A, NR concentration 270 nM, RXRa partner concentration 90 nM)
# Outline: as §1
# [4] = system: PPARg DBDmut IVT, anti-PPARg (DBD mutation: PPARg1 K132A/R137A, NR concentration 270 nM)
# Outline: as §1
# [5] = system: PPARg homodimer (NR concentration 180 nM)
# Outline: as §1
# [6] = system: PXR:RXRa (NR concentration 270 nM, RXRa partner concentration 90 nM)
# Outline: as §1
# [7] = system: PXR homodimer (NR concentration 270 nM)
# Outline: as §1
# [8] = system: RARa:RXR (NR concentration 270 nM, RXRa partner concentration 90 nM)
# Outline: as §1
# [9] = system: RARa homodimer (NR concentration 270 nM)
# Outline: as §1
# [10] = system: RARb:RXRa (NR concentration 270 nM, RXRa partner concentration 90 nM)
# Outline: as §1
Sequence,PBM binding z-score [1],PBM binding z-score [2],PBM binding z-score [3],PBM binding z-score [4],PBM binding z-score [5],PBM binding z-score [6],PBM binding z-score [7],PBM binding z-score [8],PBM binding z-score [9],PBM binding z-score [10]
GCAGACAGGTGAAACGCAGGTAACTCAGGGTGGC,0.989,0.639,-1.03,-0.587,-0.666,-0.437,-0.625,0.284,-0.853,0.575
CCTAATGGGCCAAGGTCATTGATCAGTCAAAGCA,2.35,2.59,-0.175,-0.521,2.49,3.83,1.87,3.77,0.774,3.59
GCATATAGGTAATACAACGTGAAAGTCCGATTGT,4.04,2.2,0.468,0.495,-0.277,-0.414,-0.12,-0.549,0.219,-0.451
TCAAGTAGGTTAGGGGCATTCAGAATGGCGTCGA,4.59,3.94,0.0234,0.234,1.35,1,0.86,0.878,0.676,1.51
ATCGAAAGGTCGACGAGGGGAGTATACACCGTTT,0.481,1.64,1.34,0.0319,1.49,2.39,0.488,3.37,0.328,3.74
GCTATCAGTTGAAAGGGCAACCGAATGATTCTCG,0.18,0.3,-0.111,-0.549,0.562,0.584,-0.393,1.25,-0.381,2.07
AGTCAAAGTTCATCTAGGTAACGTGAGATATGCT,1.17,3.86,1.73,0.803,2.99,5.36,7.67,3.82,1.48,4.96
TGAATGAGGTTAAAGATCAGAGAACGTGGCGTCG,1.89,3.53,1.38,0.333,0.79,2,0.0576,3.32,0.124,1.98
CCGACTGGGGCAAATGTTACCATACTCAGTACGA,4.63,3.74,0.00418,0.212,0.439,-0.402,-0.187,-0.273,-0.109,0.683
ATCTCTTGGTAACCAAGTTCAGTGAATGCCGAAC,-0.417,0.552,0.44,0.768,0.28,1.92,2.1,0.475,-0.473,0.956
CCTAGTTGGTCAAGGCCACACACGCTATAGGTAC,1.25,1.16,0.294,0.121,1,0.291,1.6,0.34,0.796,1.76
AGAACGAGGGCACGCGGAGTTGATAGCAGAGTAG,4.28,4.01,0.563,-0.521,0.0413,1.45,-0.14,1.12,-0.653,2.64
CCTTACGGGTCACGAGGTTCTAGCACGACGAGCG,4.32,5.09,0.979,-0.156,2.86,4.06,-0.111,5.48,0.989,4.41
CCCAGTAGGTTATGGGGCATTCAGGCAACGGTGA,3.64,4.66,-0.461,-0.268,0.645,-0.0768,-0.414,0.112,-0.0462,0.967
CCTACTGAGCCAAGGTCATTGATCAGTCAAAGCA,0.598,0.834,-0.559,-0.729,2.66,3.69,2.46,3.64,1.47,3.15
CGTCCAGGGTCAAAGGTCAGTGAAGAGATGACGG,2.45,5.28,0.657,0.0677,3.17,6.94,0.868,8.37,1.58,5.63
CCTACGGGGCCATTCAGAGGTCATTGATCATATG,0.224,1.43,-1.02,-0.577,4.06,5.55,4.64,5.76,0.566,3.55
GCGACTGGGGCTTCAGCAGGTTACCATAACTTAA,0.693,0.216,-0.978,-1.13,0.227,-0.117,-0.245,0.339,-0.857,-0.108
ACTATTAGTTGAGACGAGGGAAACCGATAGGTTG,0.0625,-0.339,0.706,0.394,0.465,-0.464,-0.0777,0.0368,0.655,-0.193
TCTATTGGTTGAAGGGCAACCGACGAGTCCGTTT,1.93,0.82,0.765,0.266,1.09,0.725,0.614,0.74,0.718,1.55
